Compound activity: PubChem, National Center for Advancing Translational Sciences (NCATS)
The list is not random: actives were taken first. Their share in the collection is about 6.5%.
FMDV antiviral – blocks foot and mouth disease virus. actives 1.2% (n = 410,000). Potency, µM (doses to about 57.9 µM), for the others: at the top dose activity change, negative = inhibition, most hits filed as inhibitors. FMDV antiviral cell-based qHTS; calls by dose curve; tested in HEK293T cells; further: read-out not given here; potency means the concentration at half of the fitted maximal effect; on the % scale 0 is the no-effect control and ±100 the full control effect; nearly all actives have a fitted effect of over 45% in size
Marburg entry inh – inhibitors of Marburg virus binding or cell entry | Marburg virus pseudotyped entry inhibition, cell reporter | Potency, µM (titrated, usually from 37.8 µM), inactives show top-dose activity change, negative = inhibition, actives largely listed as inhibitors | actives 1.8% (n = 300,000) | AID 540276; calls by dose curve; tested in HEK293 cells; further: potency means the concentration at half of the fitted maximal effect; on the % scale 0 is the no-effect control and ±100 the full control effect
Lassa entry inh – inhibitors of Lassa virus binding or cell entry. AID 540256. Lassa virus pseudotype entry inhibition, cell reporter. actives 1.2% (n = 300,000). Potency, µM (highest dose often 37.9 µM), inactives show top-dose activity change, negative = inhibition, actives largely listed as inhibitors; calls by dose curve; tested in HEK293 cells; further: potency means the concentration at half of the fitted maximal effect; on the % scale 0 is the no-effect control and ±100 the full control effect; nearly all actives have a fitted effect of over 50% in size
Vaccinia mCherry – vaccinia inhibition (mCherry reporter) | Vaccinia virus mCherry reporter infection, fluorescence | AID 720579 | Potency, µM (series often up to 36.5 µM), without a hit: at the top dose activity change, negative = inhibition, most hits filed as inhibitors | actives 0.63% (n = 310,000); calls by dose curve; tested in A549 cells; further: potency means the concentration at half of the fitted maximal effect; on the % scale 0 is the no-effect control and ±100 the full control effect; nearly all actives have a fitted effect of over 35% in size
HCMV inh – inhibitors of human cytomegalovirus | HFF cells, HCMV-luciferase reporter, 72 h; hits give low values | activity change, negative = inhibition, % at 57.5 µM | actives 4.5% (n = 410,000); in the data active means activity change below about -60%; inconclusive means no clear call, values can overlap the other calls; inactive means above about -39%; further: on the % scale 0 is the no-effect control and ±100 the full control effect
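Cell-based, HFFs, 1000 cells/well, 16 h 37C; cpds in DMSO + HCMV-luc, MOI 1 PFU/cell; 72 h 37C; OneGlo luminescence after 5 min RT; norm. to buffer vs Salinomycin 10uM.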
Vaccinia Venus – vaccinia inhibition (Venus reporter); Potency, µM (titrated, usually from 36.5 µM), without a hit: top-dose activity change, negative = inhibition, usual class: inhibitors; AID 720580; Vaccinia virus Venus reporter expression, fluorescence; actives 0.46% (n = 330,000); calls by dose curve; tested in A549 cells; further: potency means the concentration at half of the fitted maximal effect; on the % scale 0 is the no-effect control and ±100 the full control effect; nearly all actives have a fitted effect of over 30% in size
G2M arrest HeLa – inducers of G2/M cell cycle arrest in HeLa cells; shares compounds with Marburg entry inh; HeLa cell cycle G2/M arrest, Hoechst DNA content imaging; Potency, µM, most hits filed as inhibitors; actives 60% (n = 25); AID 2441
WI-38 cytotox – counter-screen for perinucleolar compartment inhibitors: WI-38 cytotoxicity. 120 tested, under 10 active. AID 2729. Potency, µM (doses to about 46.1 µM), inactives show at the highest dose activity change, negative = cytotoxicity, most hits filed as inhibitors. shares compounds with Marburg entry inh. WI-38 normal lung fibroblasts, ATPLite luminescence ATP viability, 24 h
PNC assembly inh – confirmation of perinucleolar compartment assembly inhibitors. PC3M PTB-GFP, PNC prevalence imaging, 16 h. Potency, µM (titrated, usually from 46.1 µM), inactives show top-dose activity, negative = PNC inhibition, actives largely listed as inhibitors. AID 2730. actives 50% (n = 120). shares compounds with Marburg entry inh
PC3M casp3-7 – activates caspase 3/7 in PC3M cells in PNC counter-screen | shares compounds with Marburg entry inh | activity change, positive = activation, % at 46.1 µM | 120 tested, under 10 active | PC3M-GFP caspase 3/7 activation, luminescence, 24 h | AID 2731
* hit, by the source's call; i = inactive; ? = inconclusive; nt = no result shown; [ ] = remark or other dose. Unless noted, the call rests on the fitted dose curve; in most records, active means well fitted curve in the direction sought with a large enough effect; inconclusive means small, poorly fitted or top-dose-only effect, or another doubt; inactive means no such curve, though single readings can be large; an effect the other way counts as inactive or inconclusive.

SMILES	FMDV antiviral	Marburg entry inh	Lassa entry inh	Vaccinia mCherry	HCMV inh	Vaccinia Venus	others
COc1cc(CNC(C)(C)CO)ccc1OCC(=O)NC(C)(C)C	-12%	?	4%	-13%	4	-11%
Cc1c(C)n(CCc2ccccc2)c2ncnc(NCCCO)c12	27%	nt	nt	nt	99	nt
C=C(C)[C@H]1Cc2c(ccc3c2O[C@@H]2COc4cc(OC)c(OC)cc4[C@@H]2C3=O)O1	nt	0.58µM*	2.3µM*	nt	nt	nt	G2M arrest HeLa=0.63*
CNc1ccc2oc(C[C@H]3O[C@@]4(CC[C@H]3C)O[C@H]([C@H](C)C(=O)c3ccc[nH]3)[C@H](C)C[C@H]4C)nc2c1C(=O)O	?	2.9µM*	0.23µM*	3.5µM*	-100*	2.5µM*	G2M arrest HeLa=4.5*
COc1ccc(CN2CCNC(=O)C2CC(=O)NCCN2CCCCC2=O)c(F)c1 (centres undefined)	-9%	10%	8%	-7%	10	-13%
COc1cccc(-c2nc(N3CCN(C)CC3)c3ccccc3n2)c1O	8%	?	?	10µM*	129	?
O=C(N/N=C/c1ccccc1)c1cccc2ccccc12	38%	2%[46.1 µM]	-6%[46.1 µM]	-25%	-20	-8%
CC(=O)Nc1ccc(NC(=O)CSc2nc3ccccc3nc2N2CCOCC2)cc1	-24%	-6%[46.1 µM]	?	-13%	33	-6%
Cc1ccc(C)c(S(=O)(=O)N2CCC(c3nc4c(nnn4Cc4ccc(F)cc4)c(=O)[nH]3)CC2)c1	-23%	-25%	?	nt	-2	-22%
CCOC(=O)c1c(NC(=O)COC(=O)Cn2cnc3ccccc32)sc(C)c1C	-6%	-8%	17%	10µM*	18	?
O=C(N/N=C\c1ccc([N+](=O)[O-])s1)c1cncc(Br)c1	?	2.6µM*	2.9µM*	nt	-100*	nt	WI-38 cytotox=-26%;PNC assembly inh=22µM*;PC3M casp3-7=?
Cc1cc2nc(C(=O)NC3CCCCC3)c(-c3cccc(Br)c3)nc2cc1C	nt	nt	nt	nt	28	nt
CCN(CC)S(=O)(=O)c1ccc(C2=NOC3(C2)N(C)c2ccccc2C3(C)C)cc1 (centres undefined)	-27%	1.8µM*	0.73µM*	-17%	-76*	14%	WI-38 cytotox=8%;PNC assembly inh=5µM*;PC3M casp3-7=-8
O=S(=O)(Nc1cc(Sc2ncn[nH]2)c(O)c2ccccc12)c1ccccc1	25µM*	?	?	6.3µM*	-99*	2.5µM*
COc1cc(NC(=O)c2cc3ccccc3o2)ccc1NC(=O)c1ccco1	-2%	8%[46.1 µM]	6%	-11%	-1	-11%
O=C(Nc1ccc([N+](=O)[O-])cc1)Nc1nc(-c2ccc(Cl)s2)cs1	?	?	?	?	-100*	5.6µM*
CCN1C(=NCc2ccccc2)N[C@@H](CCc2ccccc2)[C@H](C(=O)OC)[C@H]1C	nt	-18%[14.2 µM]	nt	nt	nt	nt
CC(C)(C)OC(=O)N1CCC(c2c(C(=O)NCc3ccc4c(c3)OCO4)cnn2-c2ccc(F)cc2F)CC1	-10%	nt	-31%[46.1 µM]	-17%	0	-14%
COc1cc(C2c3c(-c4ccccc4O)n[nH]c3C(=O)N2CCO)ccc1OCc1ccccc1 (centres undefined)	-27%	?	?	-14%	-11	-10%
O=C(COC(=O)c1ccccc1C(=O)c1ccc(Cl)c([N+](=O)[O-])c1)NC1CCCCCC1	?	4.1µM*	18µM*	nt	nt	nt
O=C(N/N=C/c1cc(Cl)ccc1O)C(=O)Nc1ccccc1OC(F)(F)C(F)F	-25%	?	?	14µM*	-88*	?	WI-38 cytotox=-8%;PNC assembly inh=?;PC3M casp3-7=6
Cc1ccc(C)c(NC(=S)Nc2cccnc2)c1	-10%	?	-3%	-5%	-1	-10%
